# Reference: PubChem BioAssay
# Activity calls are given as the source filed them.
# Tests used:
# [1] = small molecules captured by biotinylated probe aFSTL3 – biochemical, small-molecule microarray, fluorescence 635/667, stem cell growth factor project, primary screen (AID 1064); conditions: higher = more signal;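 further: measures binding of the biotinylated anti-FSTL3 antibody to printed compounds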
# [2] = binders from COS7 lysate, DM2A8 probe, primary screen, torsin A project, cell lysate, small-molecule microarray, fluorescence 635/667 (AID 1065); conditions: higher = more signal, COS7 lysate expressing mutant human TOR1A
# [3] = small molecules captured by biotinylated probe aFGF2 – biochemical, small-molecule microarray, fluorescence 635/667, stem cell growth factor project, primary screen (AID 1067); conditions: higher = more signal;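 further: measures binding of biotinylated aFGF2 protein to printed compounds on slides; z-score merges feature fluorescence and signal-to-noise across triplicate slides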
# [4] = small molecules captured by biotinylated probe aFGF10 – biochemical, small-molecule microarray, fluorescence 635/667, stem cell growth factor project, primary screen (AID 1071); conditions: higher = more signal;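 further: score merges 667 nm spot intensity and signal to noise from triplicate slides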
# [5] = biological target: Neurogenic locus notch homolog protein 2 (Homo sapiens) (UniProt Q04721); experiment: small molecules binding Notch2 protein – biochemical, small-molecule microarray, 635 nm fluorescence, stem cell growth factors, primary screen (AID 1073); conditions: higher = more signal
# Chain of Neurogenic locus notch homolog protein 2 (Homo sapiens) (Q04721 whole entry, looked up, canonical isoform): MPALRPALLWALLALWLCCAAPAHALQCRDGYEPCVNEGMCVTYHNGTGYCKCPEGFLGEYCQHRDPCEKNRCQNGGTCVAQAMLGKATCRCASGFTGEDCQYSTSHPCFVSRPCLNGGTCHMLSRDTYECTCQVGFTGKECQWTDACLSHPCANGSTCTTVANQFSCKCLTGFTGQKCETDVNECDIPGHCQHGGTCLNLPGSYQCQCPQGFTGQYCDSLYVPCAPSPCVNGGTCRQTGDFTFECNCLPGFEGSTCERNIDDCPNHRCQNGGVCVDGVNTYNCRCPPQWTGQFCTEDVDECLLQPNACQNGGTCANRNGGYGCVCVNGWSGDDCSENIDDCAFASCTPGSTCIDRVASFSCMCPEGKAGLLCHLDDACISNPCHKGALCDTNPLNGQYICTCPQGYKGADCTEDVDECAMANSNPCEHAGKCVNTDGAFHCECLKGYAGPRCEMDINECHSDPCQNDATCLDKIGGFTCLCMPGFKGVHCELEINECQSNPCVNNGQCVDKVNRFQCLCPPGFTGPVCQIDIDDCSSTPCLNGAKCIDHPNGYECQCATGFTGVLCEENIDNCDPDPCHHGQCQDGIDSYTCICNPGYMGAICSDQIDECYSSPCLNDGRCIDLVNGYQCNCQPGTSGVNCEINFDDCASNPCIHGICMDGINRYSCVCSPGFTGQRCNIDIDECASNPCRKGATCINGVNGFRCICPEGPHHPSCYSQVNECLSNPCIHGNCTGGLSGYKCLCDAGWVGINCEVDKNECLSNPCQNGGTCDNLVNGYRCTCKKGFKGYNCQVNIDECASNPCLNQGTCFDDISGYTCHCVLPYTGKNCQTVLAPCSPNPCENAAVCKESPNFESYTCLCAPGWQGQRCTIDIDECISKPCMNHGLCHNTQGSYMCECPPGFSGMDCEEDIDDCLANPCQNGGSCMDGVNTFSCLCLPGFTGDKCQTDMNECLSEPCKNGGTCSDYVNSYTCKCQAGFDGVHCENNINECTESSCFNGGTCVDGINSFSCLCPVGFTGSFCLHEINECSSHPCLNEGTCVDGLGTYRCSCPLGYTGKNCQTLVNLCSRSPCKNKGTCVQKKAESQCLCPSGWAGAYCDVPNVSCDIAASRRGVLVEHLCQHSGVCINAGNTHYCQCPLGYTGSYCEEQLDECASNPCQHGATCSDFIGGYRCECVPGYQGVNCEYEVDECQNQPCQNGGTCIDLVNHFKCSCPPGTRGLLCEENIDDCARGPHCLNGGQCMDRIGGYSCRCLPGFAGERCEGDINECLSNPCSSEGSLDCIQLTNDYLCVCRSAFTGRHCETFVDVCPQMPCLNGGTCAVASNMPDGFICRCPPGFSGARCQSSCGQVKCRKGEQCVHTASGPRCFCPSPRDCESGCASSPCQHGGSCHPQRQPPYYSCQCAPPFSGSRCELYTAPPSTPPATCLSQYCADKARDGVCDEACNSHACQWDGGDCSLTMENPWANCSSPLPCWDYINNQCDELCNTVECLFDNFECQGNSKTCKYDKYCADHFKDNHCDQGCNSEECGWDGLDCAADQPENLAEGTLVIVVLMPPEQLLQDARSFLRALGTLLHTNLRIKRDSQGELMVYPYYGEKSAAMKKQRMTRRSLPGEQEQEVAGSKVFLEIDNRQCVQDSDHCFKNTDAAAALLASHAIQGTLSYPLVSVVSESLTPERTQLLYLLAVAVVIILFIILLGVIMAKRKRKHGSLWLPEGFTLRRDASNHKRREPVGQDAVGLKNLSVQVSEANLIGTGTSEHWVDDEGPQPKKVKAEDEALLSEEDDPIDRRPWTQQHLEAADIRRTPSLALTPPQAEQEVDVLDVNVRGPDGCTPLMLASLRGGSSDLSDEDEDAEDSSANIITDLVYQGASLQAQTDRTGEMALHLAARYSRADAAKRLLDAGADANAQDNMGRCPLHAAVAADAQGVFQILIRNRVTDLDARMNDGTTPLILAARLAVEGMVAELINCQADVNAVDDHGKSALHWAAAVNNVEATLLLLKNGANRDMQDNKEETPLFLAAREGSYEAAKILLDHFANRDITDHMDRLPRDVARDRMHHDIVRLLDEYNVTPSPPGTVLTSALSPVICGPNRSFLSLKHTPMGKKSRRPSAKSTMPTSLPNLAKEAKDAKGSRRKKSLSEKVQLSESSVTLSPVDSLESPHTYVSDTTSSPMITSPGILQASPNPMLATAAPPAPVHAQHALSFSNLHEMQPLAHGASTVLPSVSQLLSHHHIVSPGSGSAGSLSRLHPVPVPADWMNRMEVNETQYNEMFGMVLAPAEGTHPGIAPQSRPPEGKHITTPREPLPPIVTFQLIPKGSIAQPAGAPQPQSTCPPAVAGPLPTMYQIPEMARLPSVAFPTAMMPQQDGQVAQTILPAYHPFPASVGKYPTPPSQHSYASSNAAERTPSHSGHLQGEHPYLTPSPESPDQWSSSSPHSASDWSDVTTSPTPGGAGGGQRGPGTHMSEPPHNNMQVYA
# [6] = biological target: Pro-neuregulin-1, membrane-bound isoform (Homo sapiens) (UniProt Q02297); experiment: small molecules binding neuregulin-1 protein – biochemical, small-molecule microarray, fluorescence 635/667, psychiatric disease protein project, primary screen (AID 1075); conditions: NRG1 binding, 635 nm fluorescence, higher = more signal;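 further: score combines 667 nm spot fluorescence with signal to noise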
# Chain of Pro-neuregulin-1, membrane-bound isoform (Homo sapiens) (Q02297 whole entry, looked up, the tested form may be a part, canonical isoform): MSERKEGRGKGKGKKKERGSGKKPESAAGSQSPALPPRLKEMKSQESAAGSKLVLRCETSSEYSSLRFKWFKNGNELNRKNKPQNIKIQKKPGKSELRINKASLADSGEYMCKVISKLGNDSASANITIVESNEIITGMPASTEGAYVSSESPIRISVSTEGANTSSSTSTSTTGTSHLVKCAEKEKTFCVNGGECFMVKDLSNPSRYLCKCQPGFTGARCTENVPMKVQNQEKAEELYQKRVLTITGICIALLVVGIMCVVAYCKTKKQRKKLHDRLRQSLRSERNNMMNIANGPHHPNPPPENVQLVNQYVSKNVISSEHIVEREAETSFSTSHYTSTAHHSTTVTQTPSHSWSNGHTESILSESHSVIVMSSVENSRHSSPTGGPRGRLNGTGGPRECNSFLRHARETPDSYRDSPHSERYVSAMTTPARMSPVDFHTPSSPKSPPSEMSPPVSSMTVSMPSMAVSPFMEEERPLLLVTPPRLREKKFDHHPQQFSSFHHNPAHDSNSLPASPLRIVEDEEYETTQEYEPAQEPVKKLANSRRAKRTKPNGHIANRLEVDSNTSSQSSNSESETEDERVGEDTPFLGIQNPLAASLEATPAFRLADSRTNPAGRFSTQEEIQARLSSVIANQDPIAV
# [7] = tested on: Neuregulin-1 EGF-like domain; experiment: small molecules binding NRG1 EGF domain – biochemical, small-molecule microarray, 635 nm fluorescence, primary screen (AID 1081); conditions: higher = more signal;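 further: binding of the protein to compounds printed on small-molecule microarray slides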
# [8] = FRG1 expression reporter modulators in myotubes – cell-based, C2C12 myotubes, firefly/Renilla luciferase, luminescence, FRG1 inhibition for FSHD, primary screen (AID 1084); conditions: FRG1 promoter luciferase, higher = more signal, called active from +8 up or from −8 down
# [9] = small molecules captured by biotinylated probe aFST – biochemical, small-molecule microarray, fluorescence 635/667, stem cell growth factor project, primary screen (AID 1086); conditions: higher = more signal;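 further: score merges 667 nm fluorescence with signal-to-noise of each printed compound spot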
# [10] = binders of probe aHhip on microarray, primary screen, stem cell growth factor project, biochemical, small-molecule microarray, fluorescence 635/667 (AID 1087); conditions: higher = more signal;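 further: score merges spot fluorescence at 667nm with spot signal to noise ratio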
# [11] = tested on: PRMT1 (protein arginine N-methyltransferase 1); experiment: small molecules binding arginine methyltransferase PRMT1 – biochemical, small-molecule microarray, 635 nm fluorescence, primary screen (AID 1088); conditions: higher = more signal;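 further: binding of Prmt1 protein to compounds spotted on small-molecule microarray slides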
# [12] = growth effects on S. cerevisiae YJM789 – YJM789 clinical isolate, OD600, 24 h, basal, primary screen (AID 1089); conditions: higher = more signal, called active from +8 up or from −8 down;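 further: growth of clinical yeast isolate S. cerevisiae YJM 789 seeded 1000 cells per well; test concentration not given here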
# [13] = S. pombe growth modifiers, basal conditions – strain 972, OD600, 24 h, no modulator, primary screen (AID 1090);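 further: basal condition with compound alone and no growth modifier present; test concentration not given here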; conditions: S. pombe 972 growth, higher = more signal, called active from +8 up or from −8 down
# [14] = budding yeast growth modifiers under rapamycin – strain BY4716, OD600, 96 h, primary screen (AID 1091); further: test concentration not given here; conditions: S. cerevisiae BY4716 + rapamycin, higher = more signal, called active from +8 up or from −8 down
# [15] = biological target: Torsin-1A-interacting protein 2 (Homo sapiens) (UniProt Q8NFQ8); experiment: small molecules binding lysate-expressed LULL1 – cell lysate, human LULL1 lysate, 635/667 nm fluorescence, primary screen (AID 1092); conditions: small-molecule microarray, hLULL1 lysate binding, 635 nm fluorescence; higher = more signal;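 further: probe is lysate of COS7 cells overexpressing human LULL1; score merges per-feature 667 nm fluorescence with signal-to-noise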
# Chain of Torsin-1A-interacting protein 2 (Homo sapiens) (Q8NFQ8 whole entry, looked up): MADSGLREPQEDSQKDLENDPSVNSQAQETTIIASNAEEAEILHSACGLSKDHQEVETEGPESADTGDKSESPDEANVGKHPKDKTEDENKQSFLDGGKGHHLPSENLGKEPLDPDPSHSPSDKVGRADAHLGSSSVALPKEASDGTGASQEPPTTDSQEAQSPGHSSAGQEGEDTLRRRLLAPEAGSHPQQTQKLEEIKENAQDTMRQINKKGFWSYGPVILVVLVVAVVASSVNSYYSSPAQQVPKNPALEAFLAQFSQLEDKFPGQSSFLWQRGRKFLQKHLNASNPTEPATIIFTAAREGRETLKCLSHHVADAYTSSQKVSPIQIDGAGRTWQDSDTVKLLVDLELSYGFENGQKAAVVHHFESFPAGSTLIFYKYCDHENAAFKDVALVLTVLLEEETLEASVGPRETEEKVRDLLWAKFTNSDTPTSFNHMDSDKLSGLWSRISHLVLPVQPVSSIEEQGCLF
# [16] = optical density change of DRC41 E. coli – strain DRC41, OD650, 24 h, E. coli filamentation project, primary screen (AID 1093);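 further: MC1000 strain lacking acrAB efflux and sulA so SOS filamentation is blocked; test concentration not given here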; conditions: E. coli DRC41 growth, higher = more signal, called active from +8 up or from −8 down
# [17] = probe aLefty2 binding to arrayed compounds – biochemical, biotinylated probe, 635/667 nm fluorescence, primary screen (AID 1094); conditions: small-molecule microarray, higher = more signal;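 further: score merges spot fluorescence near 667 nm with spot signal-to-noise ratio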
# [18] = tested on: Noggin (protein binding on small-molecule microarray); experiment: small molecules binding Noggin protein – biochemical, 635/667 nm fluorescence, primary screen (AID 1095); conditions: 635 nm fluorescence, higher = more signal;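 further: score merges 667 nm feature fluorescence with signal to noise over triplicate slides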
# [19] = biological target: Neurogenic locus notch homolog protein 3 (Homo sapiens) (UniProt Q9UM47); experiment: small molecules binding NOTCH3 protein – biochemical, 635/667 nm fluorescence, primary screen (AID 1096); conditions: small-molecule microarray, 635 nm fluorescence, higher = more signal
# [20] = probe aEGFR binding to arrayed compounds – biochemical, biotinylated probe, 635/667 nm fluorescence, primary screen (AID 1097); conditions: small-molecule microarray, higher = more signal;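 further: probe is a biotinylated anti-EGFR antibody binding compounds printed on slides; score combines fluorescence near 667 nm and signal to noise of each spot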
Compound,composite z-score [1],composite z-score [2],composite z-score [3],composite z-score [4],composite z-score [5],composite z-score [6],composite z-score [7],z-score [8],composite z-score [9],composite z-score [10],composite z-score [11],z-score [12],z-score [13],z-score [14],composite z-score [15],z-score [16],composite z-score [17],composite z-score [18],composite z-score [19],composite z-score [20]
CC(CO)N1C(=O)[C@@H]2[C@H]3C(=O)OCC=C[C@H]3OC23C=CCN(Cc2ccccc2)C(=O)[C@@H]13 (stereo not given in full),0.0457,-0.31,-0.166,-0.166,-0.374,-0.622,0.307,-0.282 (inactive),-0.531,0.12,-1.28,-0.163 (inactive),-0.528 (inactive),-1.45 (inactive),1.41,2.31 (inactive),-0.219,-0.662,0.0095,-0.206
COc1ccc([Si](C)(C)[C@H]2[C@H](CCn3cc([C@H](O)c4ccccc4)nn3)O[C@@]3(C(=O)N(Cc4ccc(N5C(=O)c6cccc7cccc5c67)cc4)c4ccccc43)[C@@H]2C)cc1,0.193,-0.241,-0.159,0.595,-0.715,0.45,1.1,-3.35 (inactive),-0.403,-0.0994,0.643,0.642 (inactive),1.17 (inactive),2.55 (inactive),0.277,0.021 (inactive),-0.0674,-0.162,-0.0817,-0.285
CO[C@H]1O[C@H](CO)[C@@H](OC(=O)Nc2ccccc2-c2ccccc2)[C@H](OC(=O)Nc2ccc3c(c2)OCO3)[C@H]1OC(=O)Nc1ccc2c(c1)OCO2,-0.0811,0.866,0.0555,0.937,1.47,1.72,1.35,4.93 (inactive),0.601,-0.0618,1.53,1.86 (inactive),1.35 (inactive),7.32 (inactive),3.25,2 (inactive),0.132,0.852,1.12,0.0115
NCCCCCCNC(=O)[C@@H]1C[C@@H]2C(=O)N[C@@H](CCCCN)C(=O)N2[C@@H]1c1cccc(OCCO)c1,1.06,1.81,0.221,-0.127,0.303,2.53,1.2,3.25 (inactive),-0.175,0.704,1.28,0.825 (inactive),0.962 (inactive),0.487 (inactive),2.14,0.398 (inactive),0.885,0.763,0.362,0.393
CCCC[C@@H]1C[C@H]1[C@@H](NC(=O)Cc1ccccc1)c1ccc(-c2ccccc2)cc1,-0.153,0.0056,-0.0064,-0.165,0.61,0.212,0.386,0.0529 (inactive),0.482,-0.0237,0.0706,0.341 (inactive),0.373 (inactive),-0.116 (inactive),2.94,-0.255 (inactive),-0.0204,-0.219,0.0419,-0.125
C=CCC(OC(C)=O)[C@@H]1[C@@H](N(Cc2cc3ccccc3o2)C(=O)c2ccc(C)cc2)c2cc(OCCCO)ccc2N1C(=O)Cc1ccc(OC)cc1 (stereo not given in full),-0.18,0.0811,-0.0878,-0.0177,0.0335,-0.433,-0.0742,0.443 (inactive),0.277,-0.0645,0.23,0.0303 (inactive),-0.841 (inactive),-0.131 (inactive),0.692,1.21 (inactive),0.0761,-0.0512,0.233,-0.15
CC(C)N1C(=O)C[C@@](C(=O)NCCCN(C)C)(c2ccc([N+](=O)[O-])cc2)[C@H]1c1ccc(CO)cc1,-0.153,-0.351,-0.0328,0.589,-0.072,0.454,-0.412,-0.0382 (inactive),0.27,-0.409,-0.139,-0.768 (inactive),-1.42 (inactive),-0.525 (inactive),0.349,-1.41 (inactive),-0.0221,-0.131,-0.233,-0.124
COC1OC[C@]2(C)[C@H]3C4=C(CN2C(=O)OC(C)(C)C)[C@H](C)C(CO)C(CO)C4CC[C@@H]13 (stereo not given in full),1.99,0.473,0.236,0.557,1.79,1.82,1.25,2.38 (inactive),1.85,1,1.18,0.58 (inactive),1.22 (inactive),0.867 (inactive),3.44,-0.172 (inactive),0.858,-0.05,0.96,0.187
O=C1C[C@@](C(=O)NCCN2CCOCC2)(c2ccc([N+](=O)[O-])cc2)[C@@H](c2ccc(CO)cc2I)N1C1CCCCC1,-0.218,-0.0103,-0.0736,0.262,0.64,0.148,1.43,1.21 (inactive),-0.0352,-0.0717,1.3,-1.9 (inactive),-2.09 (inactive),-1.05 (inactive),2.79,0.685 (inactive),-0.147,0.914,0.91,-0.0963
COC(=O)c1ccc([C@H](NC(=O)c2ccco2)[C@]2(C)C[C@H]2C2CCCCC2)cc1,0.685,-0.462,-0.0301,-0.11,0.329,1.12,-0.808,-0.622 (inactive),0.488,2.5,-1.67,0.0339 (inactive),0.17 (inactive),0.605 (inactive),1.45,-1.49 (inactive),-0.0986,-0.586,-0.436,-0.192
